Measured values taken from PubChem BioAssay AID1650 (Southern Research Specialized Biocontainment Screening …, 2009).
Results with a measured potency or affinity are listed apart. A number with no mark means an inactive call. No rule for the calls is given here.

experiment: mammalian cell viability reduction – secondary assay, cytotoxicity control for West Nile virus antiviral project, dose response (AID 1650); settings: Mammalian host cell viability, cytotoxicity counter-screen; series mostly up to 10 µM; viability: at the top concentration

| SMILES | viability |
| --- | --- |
| Cc1cc(N2CCN(C)CC2)nc2ccc(NC(=S)NCc3cccs3)cc12 | 72.5% [at 20 µM] |
| Cn1cc([N+](=O)[O-])c(C(=O)Nc2ccn(C34CC5CC(CC(C5)C3)C4)n2)n1 | 74.4% |
| Cc1onc(-c2cccc(Cl)c2Cl)c1C(=O)O/N=C(\N)c1ccc([N+](=O)[O-])o1 | 80.5% |
| COc1ccccc1CN1CCC(CNS(=O)(=O)c2cc(-c3onc(C)c3C)ccc2OC)CC1 | 85.3% |
| COc1cc(C=Nc2c(C)cc(C)cc2C)ccc1OC(C)=O | 92.2% |
| CCOc1cc(/C=N/N=C(\N)c2nonc2N)cc(Br)c1OCc1cccc2ccccc12 | 70.8% [at 20 µM] |
| Cc1ccc2nc(N(CCCN(C)C)C(=O)CCc3ccccc3)sc2c1 | 78.6% |
| COc1ccc(-c2cc3c(=O)n(CC(=O)NCc4ccccc4F)ncn3n2)cc1 | 87.8% [at 20 µM] |
| CCCCN(C)CCNC(=S)Nc1ccc2nc(N3CCN(CC)CC3)cc(C)c2c1 | 83.8% |
| O=C(Nc1cccc(Cl)c1)Nc1cc(S(=O)(=O)N2CCCCC2)ccc1Cl | 70.3% [at 20 µM] |
| C=CCn1c(SCc2csc(-c3ccc(Cl)cc3)n2)nnc1-c1ccccc1OC | 73% [at 20 µM] |
| COc1cc(CNC(C)(C)C)cc(Br)c1OCc1cccs1 | 88.1% [at 20 µM] |
| N#Cc1c(N)nc2c3c(sc(=N)c2c1N)NC(=O)CC3c1ccccc1Cl (configuration not stated) | 93.5% |
| CCOC(=O)N1CCC2(CC1)C(C#N)=C(N)OC1=C2C(=O)CCC1 | 95.4% |
| CCOC(=O)c1cn(CC(=O)Nc2ccc(C(C)C)cc2)nn1 | 88.6% |
| Cc1ccc(OCC(=O)c2cc(C)c(C)cc2C)c([N+](=O)[O-])n1 | 92.3% [at 20 µM] |
| COc1ccc(N=c2oc3ccc(OC)cc3cc2-c2nc3ccccc3[nH]2)cc1 | 80.5% |
